The sample as a whole holds a higher share of hits than the screen did.
HIV RNase H inh-1: blocks HIV-1 RNase H cleavage of RNA/DNA duplex. P04585. RT-RNase H RNA/DNA duplex cleavage, fluorescence. inhibition, % at 10 µM. 65,000 compounds, 1.9% hits. AID 565; in the data active means inhibition above about 50%
HIV RNase H inh-2: confirmation of HIV-1 reverse transcriptase RNase H inhibitors. inhibition, % at 10 µM. AID 651. 1,000 compounds, 39% hits. shares compounds with HIV RNase H inh-1. Recombinant RT RNase H, fluorescent RNA/DNA duplex cleavage; in the data active means inhibition above about 48%
* hit, by the source's call; ? = inconclusive.

SMILES	HIV RNase H inh-1	others
Cn1c(CCNC(=O)c2ccco2)nc2cc(NS(=O)(=O)c3ccc(Cl)cc3)ccc21	2
O=C(c1ccco1)N1CCCC(c2nc(-c3ccc(S(=O)(=O)NCc4ccccc4)cc3)no2)C1 (centres undefined)	-3
CCOC(=O)N1CCN(C(=O)CSc2nc3c(cnn3-c3ccc(Cl)cc3)c(=O)[nH]2)CC1	-5
CN(C)c1ccc(NC(=O)CN2C(=O)CC(c3ccccc3)=Nc3ccccc32)cc1	89*	HIV RNase H inh-2=41
CC(=O)c1c(C(C)=O)c(C)n(NC(=O)c2ccncc2)c1C	-5
COc1c(F)c(F)c(C(=O)Nc2ccc(NC(=O)c3ccco3)cc2)c(F)c1F	7
COc1ccccc1N1CCN(C(=O)c2sc3nc(-c4ccc(F)cc4)cn3c2C)CC1	-4
COc1cc(N=c2ssnc2Cl)cc(OC)c1OC	91*	HIV RNase H inh-2=76*
COc1cc(C)nc(N(C)S(=O)(=O)c2ccccc2Cl)n1	-20
C1CNCCNCCCNCCNC1	-4
COc1ccc(OC)c(Nc2nc(-c3sc(N)nc3C)cs2)c1	26
CC(=O)Nc1nc(-c2ccc(Br)s2)cs1	26
COc1cc(C#CC#CCN2CCCCC2)ccc1O	2
N#CC1=C(N)N(c2ccc(Oc3ccccc3)cc2)C(=O)C1	-1
COc1ccc(OC)c(-c2cc(C(=O)N3CCN(c4ccccc4)CC3)no2)c1	-11
Cc1ccc2cc(CCNC(=O)c3ccco3)c(=O)[nH]c2c1	2
CCCCCOC(=O)C1=C(C)N(C)C(=O)NC1c1cc(Br)c(O)c(OC)c1 (centres undefined)	-26
O=C1c2ccccc2CC1Sc1nnc(-c2ccccn2)o1 (centres undefined)	32
O=c1c(O)c(-c2ccc(O)cc2O)oc2cc(O)cc(O)c12	75*	HIV RNase H inh-2=59*
O=S1(=O)C=C(Sc2nnc(-c3ccccc3)o2)c2ccccc21	65*	HIV RNase H inh-2=21
COc1cc(OC)cc(-c2nnc(SCc3c(F)cccc3Cl)o2)c1	-14
CCC1CCCCN1S(=O)(=O)c1ccc(S(=O)(=O)N2CCN(S(=O)(=O)CC)CC2)cc1 (centres undefined)	51*	HIV RNase H inh-2=57*
O/N=C1/CCc2nonc2/C1=N/O	-10
O=C(COc1ccccc1)Nc1nnc(-c2ccc(Cl)s2)o1	-8
O=C(NCc1cccs1)C1CC(=O)N(c2ccccc2)C1 (centres undefined)	-8
SMILES	HIV RNase H inh-1	others
CCOc1ccc(CCNC(=O)CN2CCN(Cc3ccccc3C)C2=O)cc1OCC	-10
CCCCn1c(O)c(C=NC2CCCCC2N)c(=O)[nH]c1=O (centres undefined)	-4
O=C(O)c1cc(S(=O)(=O)Nc2ccc3oc(=O)sc3c2)ccc1O	82*	HIV RNase H inh-2=64*
Cc1csc(NC(=O)CSc2nnc(-c3ccc(S(=O)(=O)N4CCCC4)cc3)o2)n1	0
CCn1c(-c2ccc(C(C)(C)C)cc2)n[nH]c1=S	64*	HIV RNase H inh-2=9
COc1ccccc1OC1=NS(=O)(=O)c2ccccc21	-1
Cc1ccccc1NC(=O)c1nc[nH]c1C(=O)NCc1ccccc1	-20
Cc1cc(=O)[nH]c(N2CCN(Cc3ccccc3)CC2)n1	0
CCOC(=O)C1C(=O)CC(C)(O)C(C(=O)OCC)C1c1ccco1 (centres undefined)	-5
O=C(CSc1nc2ccccc2c(=O)[nH]1)Nc1ccc(S(=O)(=O)N2CCCC2)cc1	-12
CCn1c(SCC(=O)Nc2nc3ccc(OC)cc3s2)nc2c1c(=O)n(C)c(=O)n2C	7
CCCCC(CC)Cn1c(N)c(C#N)c2nc3ccccc3nc21 (centres undefined)	6
COC(=O)C1=C(NC(=O)c2ccc(C)c(C)c2)CCS1	8
COc1ccc(N2CSC3=C(C#N)C(c4cccs4)CC(=O)N3C2)cc1 (centres undefined)	68*	HIV RNase H inh-2=?
CCOC(=O)C1=C(C)Nc2nc(SCC)[nH]c(=O)c2C1c1ccncc1 (centres undefined)	-14
COc1ccc(-c2cc(C(=O)Nc3cc(C)n(Cc4ccc(Cl)cc4)n3)no2)cc1OC	-15
Cc1ccc(C(=O)NCCCN2CCOCC2)cc1N1CCCC1=O	-18
Cc1cc(C)n(CCc2nc(-c3cccs3)cs2)n1	-1
O=C(CNS(=O)(=O)c1cccc2nsnc12)NCc1ccc(Cl)cc1	-9
O=C(O)C1Nc2c(C(=O)N3CCOCC3)cccc2C2C=CCC12 (centres undefined)	77*	HIV RNase H inh-2=35
COCCSc1ccccc1C(=O)Nc1nnc(COC)s1	21
COC(=O)c1c(NC(=O)Cc2cccs2)sc(C)c1C	-43
COc1ccc(Cn2nnnc2C(c2ccccc2OC)N2CCC(C(N)=O)CC2)cc1 (centres undefined)	0
COCCOC(=O)c1c(C)oc2ccc(OC(=O)c3ccc4c(c3)OCO4)cc12	-16
CCSc1nnc(NC(=O)C2CCCN(S(=O)(=O)c3cnc[nH]3)C2)s1 (centres undefined)	-5
SMILES	HIV RNase H inh-1	others
CC(=O)c1ccc(NS(=O)(=O)c2cccc(C)c2)cc1	-17
Cc1ccc(C)n1-c1cccc(C(=O)O)c1	71*	HIV RNase H inh-2=?
Cc1cccc(-c2nsc(SCC(=O)Nc3cc(C)on3)n2)c1	70*	HIV RNase H inh-2=48
CCOc1cc2[nH]c(=O)n(CCC(=O)NCCc3ccc(OC)c(OC)c3)c(=O)c2cc1OCC	0
COc1cc(C2c3c(oc4ccc(Cl)cc4c3=O)C(=O)N2Cc2ccco2)cc(OC)c1OC (centres undefined)	29
N#Cc1c(SCC(=O)Nc2nccs2)nc2c(c1-c1ccco1)CCCC2	82*	HIV RNase H inh-2=61*
COc1cccc(-n2nnnc2SCC(=O)NCCc2ccccc2)c1	70*	HIV RNase H inh-2=38
COc1ccc(C(=O)c2ccc(OC)c(OC)c2)cc1OC	-37
CC(C)c1nnc(NC(=O)c2c(O)c3cccc4c3n(c2=O)CCC4)s1	77*	HIV RNase H inh-2=73*
COCCCn1c(SCC(=O)NCc2ccco2)nc2sc3c(c2c1=O)CCC3	-4
COC(=O)c1ccc(Cn2cnc3c(cnn3-c3ccc(Cl)cc3)c2=O)o1	-13
COc1ccc(-c2nnc3sc(C4CCCCC4)nn23)cc1OC	-1
Nn1c(SCC(=O)Nc2cccc(F)c2)nnc1C1CCCCC1	-12
CS(=O)(=O)NCCC1=CCCCC1	-2
Cc1occc1-c1nnc(SCC(=O)N2CCN(c3ccccc3F)CC2)n1C	0
Cc1nc(SCC(=O)c2ccccc2)c(C#N)c(-c2ccco2)c1C(=O)NCc1ccco1	0
CN1CCc2c(sc3c2C(=O)NC(c2ccccn2)N3)C1 (centres undefined)	50
CS(=O)(=O)N1CCN(c2nc(-c3ccccc3)cs2)CC1	-1
Cc1cc2cc(C(c3nnnn3CC3CCCO3)N3CCCc4ccccc43)c(=O)[nH]c2cc1C (centres undefined)	52*	HIV RNase H inh-2=29
C=CCN(CC=C)S(=O)(=O)c1ccc2nsnc2c1	16
COc1cccc(NC(=O)CSc2nnc(COc3ccc4c(c3)CCCC4)o2)c1	15
CC1(C)Cc2nc3sc4c(SCC(=O)NCc5ccco5)ncnc4c3cc2CO1	3
COC(=O)c1ccc(C2CC(=O)NC3=C2C(=O)CCC3)cc1 (centres undefined)	91*	HIV RNase H inh-2=38
C=CCn1c(SCC(=O)c2cc(C)n(C(C)COC)c2C)nc2sc(C)c(C)c2c1=O (centres undefined)	0
CNC(=O)c1c(N)sc2c1CCCCC2	84*	HIV RNase H inh-2=?
Cc1cc(=O)n2nc(N3CCC(C(=O)NCCC4=CCCCC4)CC3)sc2n1	-3
